# Shown are actives, neighbours in structure and some others; about 6.7% of the full set was active somewhere.
# Pf Dd2 inh – P. falciparum Dd2 growth inhibition; SYBR Green, 72 h; hits give low values; 94,000 compounds, 2.3% hits; activity change, % at 10 µM; in the data active means activity change below about -80%; inconclusive means no clear call, values can overlap the other calls
# C diff growth – C. difficile growth inhibition; Clostridium difficile clinical isolate growth, OD600, 24 h; hits give low values; growth activity, negative = inhibition, % at 16 µg/mL (by protocol); 86,000 compounds, 0.25% hits; AID 1259249;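 active means mean growth activity at or below -80% and every replicate also at or below -80%; inconclusive means mean at or below -80% but some replicate above -80%; inactive means mean growth activity above -80%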;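 further: 0% = DMSO wells and -100% = levofloxacin 16 µg/mL wells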
# T cruzi growth-1 – T. cruzi proliferation inhibition; 77,000 compounds, 5.9% hits; AID 624255; T. cruzi beta-gal in NIH3T3, GalScreen luminescence, 90 h; inhibition, % at 8.34 µM;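 active means mean inhibition above about 93%, with at least 55% of replicates each passing it, limit read from the data, passing the limit was not always enough; inconclusive means only one of those two conditions holds; inactive means neither condition holds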
# T cruzi growth-2 – Trypanosoma cruzi proliferation inhibition; T. cruzi beta-gal in NIH3T3, GalScreen luminescence, 90 h; inhibition, % at 8.35 µM; 5,600 compounds, 72% hits; shares compounds with T cruzi growth-1; AID 651739;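 active means mean replicate inhibition above about 95% and at least 55% of replicates individually reaching it, limit read from the data; inconclusive means only one of the two criteria is met; inactive means neither criterion is met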
# T cruzi growth-3 – inhibitors of T. cruzi proliferation. inhibition, % at 2.09 µM. shares compounds with T cruzi growth-1. AID 651740. 5,600 compounds, 21% hits. T. cruzi beta-gal in NIH3T3, GalScreen luminescence, 90 h;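 active means mean inhibition above about 95%, with at least 55% of replicates also reaching it, limit read from the data; inconclusive means meets just one of the two conditions; inactive means meets neither condition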;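 further: plate controls were neutral control median for no effect and positive control median for full effect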
# 3T3 cytotox – cytotoxicity in mouse NIH/3T3 fibroblasts; shares compounds with T cruzi growth-1; NIH/3T3 viability, CellTiter-Glo ATP luminescence, 90 h; cytotoxicity (signal decrease), % at 8.35 µM; 5,600 compounds, 14% hits;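 active means mean signal decrease across replicates above about 35% based on untreated-well scatter, with enough replicates individually passing, limit read from the data; inconclusive means no rule stated though some were filed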;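 further: 0% = median of neutral control wells and 100% = median of positive control wells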
# 3T3 cytotox 2 – NIH/3T3 (mouse) viability loss; 5,600 compounds, 56% hits; inhibition, % at 24.9 µM; NIH/3T3 viability, CellTiter-Glo ATP luminescence, 90 h; shares compounds with T cruzi growth-1;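 active means mean loss of cell viability signal at or above a set limit, and enough replicates individually reaching it; inconclusive means meets only the mean limit or only the replicate share; inactive means meets neither condition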;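 further: 0% = median of neutral control wells and 100% = median of positive control wells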
# The depositor's hits bear a star; ? = inconclusive; . = no result given; + = active, no number.
SMILES,Pf Dd2 inh,C diff growth,T cruzi growth-1,T cruzi growth-2,T cruzi growth-3,3T3 cytotox,3T3 cytotox 2
COc1cccc(-c2ccc3c(c2)[C@H]2[C@H](CCN2C(=O)c2ccc4c(c2)OCO4)[C@H](CO)N3C)c1,-64.4,-2.5,35.4,.,.,.,.
Cc1ccc(-c2cnc3c(c2)C(=O)N([C@@H](C)CO)C[C@H](C)[C@H](CN(C)S(C)(=O)=O)O3)cc1,-2.2,0.8,.,.,.,.,.
CCc1cnc(N2[C@H](CO)[C@@H](c3ccc(C#Cc4ccccc4F)cc3)[C@@H]2C#N)s1,-39.7,15.5,102.8*,96.1*,111.2*,-16.1,85.1*
COc1ccc(S(=O)(=O)N2CCCCN3[C@H](CO)[C@@H](c4ccc(C#CC5CC5)cc4)[C@H]3C2)cc1,-8.1,34.7,?,106.8*,105.6*,25.4,105.7*
O=S(=O)(c1ccc(F)cc1)N1CCCCN2[C@H](CO)[C@H](c3ccc(-c4ccccc4F)cc3)[C@H]2C1,-77.1,-6.1,89.9,.,.,.,.
CC=Cc1ccc2n(c1=O)C[C@@H]1[C@@H](CO)[C@H](C(=O)N3CCc4ccccc4C3)[C@H]2N1Cc1ccncc1 (mixture of isomers),19.8,-3.6,64.3,.,.,.,.
Cc1ccccc1-c1ccc([C@@H]2[C@@H](CO)N3CCCCN(C(=O)Nc4ccc(F)cc4)C[C@H]23)cc1,-28.8,75.2,82.8,.,.,.,.
COc1cccc(CN2CC3(CN(C(C)=O)C3)c3c(n(C)c4cc(OC)ccc34)[C@H]2CO)c1,-1.1,-2.3,.,.,.,.,.
COc1ccc(S(=O)(=O)N(C)C[C@H]2Oc3c(NC(=O)Nc4cccc5ccccc45)cccc3C(=O)N([C@H](C)CO)C[C@@H]2C)cc1,-66.7,-0.1,117.0*,108.3*,61.1,-0.3,16.4
Cc1ccccc1S(=O)(=O)N1CC[C@@H]2[C@H]1c1cc(-c3ccc(F)cc3)ccc1N[C@@H]2CO,-4.2,8.5,39.0,.,.,.,.
CCCNC(=O)C[C@@H]1CC[C@@H]2[C@H](COC[C@@H](O)CN2Cc2ccc(Cl)c(Cl)c2)O1,3.9,10.1,19.9,.,.,.,.
COCCNC(=O)C[C@@H]1CC[C@@H]2[C@@H](COc3ccc(NC(=O)COC)cc3C(=O)N2C)O1,-5.5,-15.3,42.5,.,.,.,.
CN1c2ccc(-c3cccc(F)c3)cc2[C@H]2[C@H](CCN2C(=O)Cc2cccnc2)[C@H]1CO,8.2,4.3,83.8,.,.,.,.
C[C@H](CO)N1C[C@H](C)[C@H](CN(C)C(=O)Nc2cccc(F)c2)Oc2cc(/C=C/c3ccccc3)ccc2S1(=O)=O,-75.6,6.4,123.6*,104.8*,111.4*,39.3*,36.8*
COc1ccc2c3c(n(C)c2c1)[C@H](CO)N(Cc1ccccc1OC)CC31CCN(CC2CCOCC2)CC1,-26.8,4.9,.,.,.,.,.
Cc1ccc(S(=O)(=O)N(C)C[C@H]2OCCCC[C@H](C)Oc3ccc(NS(=O)(=O)c4ccc(Cl)cc4)cc3C(=O)N([C@H](C)CO)C[C@@H]2C)cc1,-15.9,9.2,96.6*,100.2*,118.9*,17.0,10.7
CN(C)CC(=O)N1CCCCN2[C@@H](CO)[C@H](c3ccc(/C=C/c4ccccc4)cc3)[C@@H]2C1,-63.5,13.6,97.3*,?,102.3*,117.3*,102.2*
C[C@H]1CCCCO[C@H](CN(C)Cc2ccc(Cl)c(Cl)c2)[C@@H](C)CN([C@@H](C)CO)C(=O)c2cc(NC(=O)Nc3cccc4ccccc34)ccc2O1,-24.6,-10.9,?,112.4*,110.6*,2.4,5.7
COc1ccc(NC(=O)Nc2ccc3c(c2)[C@@H]2C[C@@H](CC(=O)N4CCc5ccccc5C4)O[C@H](CO)[C@@H]2O3)cc1,-11.4,-4.5,3.7,.,.,.,.
O=C(C[C@H]1C[C@H]2c3cc(NS(=O)(=O)c4ccc(F)cc4)ccc3O[C@H]2[C@@H](CO)O1)N1CCc2ccccc2C1,-51.1,4.7,84.7,.,.,.,.
O=C(CN1CCOCC1)N1CCCCN2[C@H](C1)[C@H](c1ccc(C#Cc3ccccc3F)cc1)[C@@H]2CO,-5.6,2.1,107.2*,55.1,22.4,32.2,89.1*
C/C=C/c1ccc(C2[C@@H]3CN(S(=O)(=O)c4ccc(C)cc4)C[C@H]2N3)cc1 (some centres undefined),-66.6,-14.8,.,.,.,.,.
COc1ccc(CN(C)C[C@@H]2Oc3ccc(NC(=O)Cc4cn(C)c5ccccc45)cc3C(=O)N([C@H](C)CO)C[C@@H]2C)cc1,-32.3,1.1,39.3,.,.,.,.
CCNC(=O)[C@@H]1[C@@H](CO)[C@@H]2Cn3c(cccc3=O)[C@@H]2N1CC1CCCCC1,.,.,+,-27.1,-24.4,-4.1,-8.0
CN(C)CC(=O)Nc1ccc2c(c1)[C@@H]1C[C@H](CC(=O)N3CCc4ccccc4C3)O[C@H](CO)[C@@H]1O2,-6.6,.,3.0,.,.,.,.
SMILES,Pf Dd2 inh,C diff growth,T cruzi growth-1,T cruzi growth-2,T cruzi growth-3,3T3 cytotox,3T3 cytotox 2
C[C@@H]1CN([C@H](C)CO)C(=O)c2cccc(NS(C)(=O)=O)c2O[C@@H]1CN(C)S(=O)(=O)c1cn(C)cn1,16.2,-6.6,54.2,.,.,.,.
O=C(C[C@@H]1CC[C@@H]2[C@H](COC[C@H](O)CN2Cc2nccs2)O1)NCc1ccc(Oc2ccccc2)cc1,-19.2,8.0,.,.,.,.,.
COc1ccccc1-c1cnc2c(c1)C(=O)N([C@@H](C)CO)C[C@H](C)[C@@H](CN(C)C(=O)c1cccnc1)O2,20.1,1.8,.,.,.,.,.
COc1ccc(C#Cc2cnc3c(c2)C(=O)N([C@@H](C)CO)C[C@@H](C)[C@H](CN(C)C(=O)Nc2cccc(OC)c2)O3)cc1,-1.3,-9.0,?,109.7*,88.8,1.8,8.9
C[C@H](CO)N1C[C@H](C)[C@H](CN(C)C(=O)Nc2ccccc2)OCCCC[C@H](C)Oc2ccc(NC(=O)NC3CCCCC3)cc2C1=O,-44.9,.,78.4,.,.,.,.
N#C[C@@H]1[C@H](c2ccc(-c3cccnc3)cc2)[C@H](CO)N1C(=O)C1CCC1,4.7,0.1,41.8,.,.,.,.
OC[C@@H]1[C@@H](c2ccc(-c3ccccc3F)cc2)[C@H]2CN(Cc3ccncc3)CCCCN12,-46.1,-4.0,103.8*,83.1,48.4,29.4,81.5*
C[C@@H]1CN([C@@H](C)CO)C(=O)Cc2cc(NC(=O)Nc3ccc4c(c3)OCO4)ccc2O[C@H]1CN(C)Cc1ccc(-c2ccccc2)cc1,-44.8,3.7,64.7,.,.,.,.
C[C@H](CO)N1C[C@H](C)[C@H](CN(C)C(=O)Nc2cccc3ccccc23)Oc2ccc(NC(=O)Cn3cnnn3)cc2CC1=O,-1.0,-11.9,-22.3,.,.,.,.

# Screens (PubChem)
